Data: PubChem BioAssay AID1159580 (chemical genetic matrix, 2015)
Hit rate of the full screen: of about 5,500 compounds, about 2,000 (36%) were called active. About 18% were inconclusive and are not listed. Rule as the data show it: active = normalized growth mostly below about 0.91 (no sharp cut-off); inconclusive = no clear call, values can overlap the other calls; inactive = mostly above about 0.92. The list shows a part of the results.

Assay: chemical genetic growth profiling, strain panel (AID 1159580);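 also: tested at 20 µM; growth read once vehicle control cultures reached saturation at 30 °C; 1 = growth at the plate median or of vehicle wells; lower values mean less growth of the strain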
Details: S. cerevisiae deletion strains, growth OD

Measured: normalized growth

CC(C)N(C(=O)CCl)c1ccccc1
active: locus YDR392W, strain spt3, active compounds read low 0.649 | locus YJL129C, strain trk1, active compounds read low 1.23 [resistant]
inactive: locus YAL013W, strain DEP1, active compounds read low 1.03 | locus YAL021C, strain ccr4, active compounds read low 1.03 | locus YAL026C, strain drs2, active compounds read low 1.04 | locus YAL030W, strain snc1, active compounds read low 1.02 | locus YBL061C, strain skt5, active compounds read low 1.01 | locus YBR009C, strain hhf1, active compounds read low 0.949 | locus YBR021W, strain FUR4, active compounds read low 1.07 | locus YBR023C, strain chs3, active compounds read low 1.02 | locus YBR171W, strain sec66, active compounds read low 1.01 | locus YBR229C, strain ROT2, active compounds read low 1.02 | locus YBR231C, strain swc5, active compounds read low 0.991 | locus YBR279W, strain paf1, active compounds read low 0.993 | locus YCL011C, strain gbp2, active compounds read low 1.01 | locus YCL016C, strain dcc1, active compounds read low 1.01 | locus YCL029C, strain bik1, active compounds read low 1.02 | locus YCL061C, strain MRC1, active compounds read low 1.02 | locus YCL069W, strain vba3, active compounds read low 1.01 | locus YCR088W, strain abp1, active compounds read low 1.03 | locus YDL005C, strain med2, active compounds read low 1.04 | locus YDL035C, strain GPR1, active compounds read low 1.04 | locus YDL040C, strain nat1, active compounds read low 1 | locus YDL074C, strain BRE1, active compounds read low 1.05 | locus YDL101C, strain DUN1, active compounds read low 1.02 | locus YDL134C, strain PPH21, active compounds read low 1.02 | locus YDL185W, strain tfp1, active compounds read low 1.02 | locus YDL192W, strain arf1, active compounds read low 1.01 | locus YDR001C, strain nth1, active compounds read low 1.01 | locus YDR069C, strain doa4, active compounds read low 0.979 | locus YDR101C, strain arx1, active compounds read low 1.02 | locus YDR137W, strain rgp1, active compounds read low 1.08 | locus YDR150W, strain NUM1, active compounds read low 1.03 | locus YDR159W, strain sac3, active compounds read low 1.01 | locus YDR162C, strain NBP2, active compounds read low 1.03 | locus YDR195W, strain ref2 0.917 | locus YDR297W, strain sur2, active compounds read low 1.03 | locus YDR318W, strain mcm21, active compounds read low 1.02 | locus YDR334W, strain swr1, active compounds read low 1.01 | locus YDR335W, strain msn5, active compounds read low 1.01 | locus YDR388W, active compounds read low 1.02 | locus YDR502C, strain sam2, active compounds read low 1.02 | locus YEL003W, strain gim4, active compounds read low 1 | locus YEL037C, strain rad23, active compounds read low 1.01 | locus YEL061C, strain CIN8 (second series), active compounds read low 1.01 | locus YEL061C, strain CIN8, active compounds read low 1.02 | locus YER015W, strain faa2, active compounds read low 0.997 | locus YER016W, strain bim1, active compounds read low 1.01 | locus YER110C, active compounds read low 1.03 | locus YER111C, strain swi4, active compounds read low 1.02 | locus YER155C, strain BEM2 (second series), active compounds read low 1.01 | locus YER155C, strain BEM2, active compounds read low 1.03 | locus YER167W, strain BCK2, active compounds read low 1.03 | locus YFR010W, strain ubp6, active compounds read low 0.985 | locus YGL078C, strain dbp3, active compounds read low 1.03 | locus YGL086W, strain mad1, active compounds read low 1.02 | locus YGL167C, strain pmr1, active compounds read low 1.01 | locus YGL173C, strain kem1, active compounds read low 1.03 | locus YGL227W, strain vid30, active compounds read low 1.01 | locus YGL240W, strain doc1, active compounds read low 0.977 | locus YGL248W, strain PDE1, active compounds read low 1.04 | locus YGL253W, strain hxk2, active compounds read low 0.941 | locus YGR078C, strain PAC10, active compounds read low 1.02 | locus YGR135W, strain pre9, active compounds read low 1.01 | locus YGR229C, strain SMI1, active compounds read low 1.05 | locus YGR252W, strain gcn5, active compounds read low 0.958 | locus YHR013C, strain ard1, active compounds read low 0.881 | locus YHR027C, strain rpn1, active compounds read low 1.01 | locus YHR030C, strain SLT2, active compounds read low 1 | locus YHR079C, strain IRE1 (second series), active compounds read low 1.02 | locus YHR094C, strain hxt1, active compounds read low 1.01 | locus YHR129C, strain ARP1, active compounds read low 1.04 | locus YHR142W, strain chs7, active compounds read low 1.01 | locus YHR200W, strain rpn10, active compounds read low 1.02 | locus YIL066C, strain RNR3, active compounds read low 1.01 | locus YIL073C, strain SPO22, active compounds read low 0.961 | locus YIL125W, strain kgd1, active compounds read low 1.03 | locus YIR030C, strain dcg1, active compounds read low 1.02 | locus YJL092W, strain hpr5, active compounds read low 1.03 | locus YJL095W, strain BCK1 (second series), active compounds read low 1.01 | locus YJL095W, strain BCK1, active compounds read low 1.02 | locus YJL115W, strain asf1, active compounds read low 1.03 | locus YJL134W, strain LCB3, active compounds read low 1.03 | locus YJL154C, strain vps35, active compounds read low 1.02 | locus YJL164C, strain tpk1, active compounds read low 0.999 | locus YJL166W, strain qcr8, active compounds read low 0.955 | locus YJL168C, strain set2, active compounds read low 1 | locus YJL187C, strain SWE1 (second series), active compounds read low 1.02 | locus YJL187C, strain SWE1, active compounds read low 1.02
